Screening results deposited in PubChem BioAssay by National Center for Advancing Translational Sciences (NCATS).
Only some compounds are listed: those with a hit (about 3% of all), similar ones and a draw of the others.
D3 antag: qHTS of D3 Dopamine Receptor Antagonist: qHTS. actives 2.5% (n = 360,000). max response, negative = inhibition, %. D3R cells, DiscoveRx beta-arrestin luminescence, antagonist mode; active compounds read low. D(3) dopamine receptor (Homo sapiens), P35462; in the data active means max response below about -50%; inconclusive means no clear call, values can overlap the other calls
Target sequence (P35462 whole entry, looked up): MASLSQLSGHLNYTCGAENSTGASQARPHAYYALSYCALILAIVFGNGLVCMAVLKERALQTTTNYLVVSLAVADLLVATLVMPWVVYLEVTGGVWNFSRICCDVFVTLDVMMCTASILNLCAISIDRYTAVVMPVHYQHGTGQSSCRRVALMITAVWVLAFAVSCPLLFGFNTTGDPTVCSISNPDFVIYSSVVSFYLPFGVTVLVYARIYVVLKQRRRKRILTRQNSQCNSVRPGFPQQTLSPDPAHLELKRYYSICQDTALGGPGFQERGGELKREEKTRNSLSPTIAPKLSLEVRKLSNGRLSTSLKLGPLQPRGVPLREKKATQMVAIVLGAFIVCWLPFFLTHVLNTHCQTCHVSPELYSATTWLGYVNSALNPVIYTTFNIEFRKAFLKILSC
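Cells plated overnight at 1500 cells/well, then exposed to library compounds with dopamine controls for 90 minutes at 37 degrees C. DiscoveRx reagent added for 30–60 minutes at room temperature; luminescence read, quantitative HTS format.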
Nrf2 activator: qHTS of Nrf2 Activators | actives 0.31% (n = 410,000) | AREc32 ARE-luciferase reporter (MCF7-derived line), luminescence, 24 h | Potency, µM (doses to about 46.1 µM), actives largely listed as activators | AID 624171, 2012; further: nearly all actives have a fitted effect of over 65% in size
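Luminescent ARE reporter assay in AREc32_Fluc cells: overnight plating at 37 deg C, 24 hr compound incubation, Steady-Glo added, 30 min RT before reading.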
DRD3 agonist: qHTS of D3 Dopamine Receptor Agonist: qHTS; D(3) dopamine receptor (Homo sapiens), P35462; D3R DiscoveRx beta-arrestin cells, luminescence, 90 min; max activation, %; actives 0.58% (n = 410,000); in the data active means max activation above about 30%
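Cells at 1500/well, incubated overnight, then treated with pinned compounds (dopamine as control) for 90 min at 37 degrees C. DiscoveRx reagent added for 30 - 60 minutes at room temperature; luminescence read.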
GRP78 ERSR act: qHTS for Inducers of the Endoplasmic Reticulum Stress Response (ERSR) in Human Glioma: qHTS; Potency, µM, most hits filed as activators; AID 602332, 2012; U87-MG GRP78 promoter luciferase reporter, 16 h; actives 0.02% (n = 420,000); further: series mostly up to about 76 µM; nearly all actives have a fitted effect of over 35% in size
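ERSR induction read as luciferase luminescence (Bright-Glo, 10 min at room temperature) in stably transfected human U87-MG glioma cells exposed to compounds for 16 h, using GRP78 as sensor.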
Large screens that a line does not name were inactive; ! = repeats disagree. Unless noted, the call rests on the fitted dose curve; in most records, active means well fitted curve in the direction sought with a large enough effect; inconclusive means small, poorly fitted or top-dose-only effect, or another doubt; inactive means no such curve, though single readings can be large; an effect the other way counts as inactive or inconclusive.

O=C(Nc1ccc(CN2CCCCC2)cc1)c1ccc(Br)o1	D3 antag -62
Cn1c(N)c(C(=O)Nc2ccccc2)c(=O)[nH]c1=O	DRD3 agonist 36
Cc1ccc(C(=O)O/N=C(\N)c2cccc([N+](=O)[O-])c2)cc1	Nrf2 activator inconclusive
CN(C)c1nc(NCc2ccccc2)nc(SCC(=O)Nc2ccc(Cl)c(Cl)c2)n1	DRD3 agonist 46
O=C(Nc1ccc2c(c1)OCCO2)c1ccc(Cl)c([N+](=O)[O-])c1	none
COc1cccc(OCC(O)CN2CCN(c3ccc(Cl)cc3)CC2)c1 (configuration not stated)	none
Cc1nnc(NC(=O)c2ccc(S(=O)(=O)N3CCCCCC3)cc2)o1	D3 antag -72
Cn1cc(S(=O)(=O)N2CCCCCC2)cc1C(=O)Nc1ccc(Cl)c(C(F)(F)F)c1	none (no result: D3 antag)
O=C1C(=Cc2cccc(Cl)c2)CCc2ccccc21	Nrf2 activator inconclusive, GRP78 ERSR act inconclusive
CCOC(=O)C1(CCOc2ccccc2)CCN(Cc2cccc(OC)c2)CC1	none
Cc1cccc(Nc2nnc(SC/C(O)=C(\C#N)c3nc4ccccc4[nH]3)s2)c1C	DRD3 agonist 33
COc1ccc(NC(=O)c2ccco2)cc1NC(=O)COc1cc(C)ccc1C(C)C	none (no result: D3 antag)
Cc1ccc(-n2[nH]c(C)c(/C=N/Nc3ccc([N+](=O)[O-])cc3[N+](=O)[O-])c2=O)cc1	D3 antag -56.5
Cc1cccc(NC(=O)CSc2nc3c([nH]c4ccccc43)c(=O)n2C)c1	D3 antag -70.5
O=C(NCCCN1CCN(c2cccc(Cl)c2)CC1)C1(S(=O)(=O)c2ccc(Cl)cc2)CC1	D3 antag -57
COc1ccc(C(O)(CC(C)C)C(CN2CCOCC2)c2ccccc2)cc1 (configuration not stated)	DRD3 agonist 88.3
Cc1cccc(NC(=O)CCCn2c(=S)[nH]c3ccccc3c2=O)c1	DRD3 agonist 46.6
C[C@H]1CN([C@@H](C)CO)C(=O)CCCn2nncc2CO[C@@H]1CN(C)Cc1ccc2c(c1)OCCO2	none
Cn1cc(/C=C2/SC(=O)N(CC(=O)Nc3ccc4c(c3)OCO4)C2=O)c2ccccc21	D3 antag -84.1
Cc1ccc(C(=O)O/N=C/c2c(N3CCOCC3)n(C)c3ccccc23)cc1	DRD3 agonist 53.4
Cc1cc(Br)cn2c(Cc3cccc(Cl)c3)c(-c3ccco3)nc12	D3 antag -63, Nrf2 activator inconclusive (no result: GRP78 ERSR act)
CC(C(=O)c1ccccc1)[n+]1cccc(Cl)c1 (configuration not stated)	none (no result: D3 antag, Nrf2 activator, DRD3 agonist)
Clc1ccc(-n2cccc2CN2CCOc3ccc(CN4CCOCC4)cc3C2)nc1	none (no result: D3 antag, Nrf2 activator, DRD3 agonist)
CCN1CCN(Cc2ccc(NC(=O)Nc3ccccc3Cl)cc2)CC1	D3 antag -61
O=C(c1ccc2c(c1)OCO2)N(Cc1cc2ccc(F)cc2nc1N1CCC(O)CC1)CC1CCCO1 (configuration not stated)	none (no result: D3 antag, Nrf2 activator, DRD3 agonist)
OC(COC(c1ccc(Cl)cc1)c1ccc(Cl)cc1)CN1CCN(c2ccccn2)CC1 (configuration not stated)	D3 antag inconclusive
O=C(Nc1nc(=O)c2ccccc2s1)c1ccccc1	Nrf2 activator 2µM
CC1(Oc2cccc(F)c2)CCN(Cc2ccc(-c3ccccn3)cc2)C1 (configuration not stated)	D3 antag -67
COc1ccc(Cl)cc1N1CCN(CCNC(=O)Nc2ccccc2C)CC1	D3 antag -131
CCCC1(C)C(C#N)(C#N)C1(C#N)C#N	none (no result: D3 antag, Nrf2 activator, DRD3 agonist)
COc1ccc(N2CC(NC(=O)COc3ccccc3C)CC2=O)cc1OC (configuration not stated)	none (no result: D3 antag)
CCOC(=O)N1CCN(c2cc(NCCC(=O)O)c3c4c(onc24)-c2ccccc2C3=O)CC1	D3 antag -77
CCC(c1nnnn1-c1c(C)cccc1C)N1CCN(C/C=C/c2ccccc2)CC1 (configuration not stated)	D3 antag inconclusive
O=C(NC(=O)N1CCCc2ccccc21)c1ccccc1	none
CC(C)(C)c1ccc(C(=O)N2CCC2(C)C(=O)Nc2cccc3ccccc23)cc1 (configuration not stated)	none
Cc1ccc(C(=O)Cn2cncn2)cc1	none
O=C1c2ccc3c4c(ccc(c24)C(=O)N1c1cccc(O)c1)C(=O)N(c1cccc(O)c1)C3=O	D3 antag -82.4
COC(=O)COc1cccc(NS(=O)(=O)c2ccc(NC(C)=O)cc2)c1	D3 antag -64
COc1cccc(OC)c1CN1CCC2(CCC(CNC(=O)c3ccccc3)O2)CC1 (configuration not stated)	none (no result: D3 antag, Nrf2 activator, DRD3 agonist)
COc1cc(CNc2ccc(N3CCOCC3)cc2)cc(Br)c1OC	none
COc1ccc(-c2nncnn2)cc1	D3 antag -52
Clc1ccc(C2NCCc3sccc32)cc1 (configuration not stated)	none
O=C(O)c1ccc(NC2=C/C(=N/S(=O)(=O)c3ccccc3)c3ccccc3C2=O)cc1	D3 antag -92
COc1ccc(C=C(C(C)=O)C(C)=O)cc1OC	D3 antag -50
CC1=C(C(=O)OCC(C)C)C(c2cc3c(cc2Br)OCO3)NC(=O)N1C (configuration not stated)	none
COc1ccccc1-c1ccnc(-n2ncc(C(=O)NCc3cccnc3)c2C)n1	none (no result: D3 antag, Nrf2 activator, DRD3 agonist)
O=C(O)c1ccc(Cn2ccc3ccccc32)o1	none
COc1ccc2nc(N(Cc3cccnc3)C(C)=O)sc2c1	none (no result: D3 antag)
CC(C)(C)c1ccc(C(=O)N2CCC2(C)C(=O)Nc2cccc3ncccc23)cc1 (configuration not stated)	DRD3 agonist 84
O=[N+]([O-])c1ccc(NN=Cc2ccco2)nc1	Nrf2 activator 0.89µM
C/C(=C\c1ccccc1)CN1CCN(Cc2ccc(C)o2)C(CCO)C1 (configuration not stated)	D3 antag -80
N/C(=N\OC(=O)CC1CCCCC1)c1cccnc1	D3 antag -151
CCOC(=O)N1CCN(C2CC(=O)N(c3ccc(F)cc3)C2=O)CC1 (configuration not stated)	none
Cc1ccc(-c2csc3ncnc(Sc4nnnn4C4CC4)c23)cc1	none (no result: D3 antag, Nrf2 activator, DRD3 agonist)
CN(CC(=O)NC1CCN(Cc2ccccc2)CC1)S(=O)(=O)c1ccc(Br)s1	D3 antag -56.1
COc1ccc(Cl)cc1NC(=O)c1cc2ccccn2n1	Nrf2 activator 5.6µM (no result: D3 antag)
Cn1cc(C(=O)[C@@H]2CCc3[nH]cnc3C2)c2ccccc21	none (no result: D3 antag, Nrf2 activator, DRD3 agonist)
CCCOc1ccc(C(=O)NCC(c2cccs2)N(C)C)cc1 (configuration not stated)	none
